# Assay results from PubChem BioAssay (NCATS).
# Records with an inconclusive call do not appear. Entries that show only a call come without a potency. Calls of active or inactive are those of the source. Calls come from the whole dose curve; as a rule, active = well fitted inhibition curve with a large enough effect; inconclusive = small, poorly fitted or top-dose-only effect; inactive = flat fitted curve, though single readings scatter.
# Molecular target: Luciferin 4-monooxygenase (Photinus pyralis) (UniProt P08659)
# Experiment: Biochemical firefly luciferase enzyme assay for NPC (AID 624030);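 note: purified P. pyralis luciferase at 10 nM with luciferin and ATP substrate; nearly all actives have a fitted effect of over 70% in size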
# Conditions: purified P. pyralis luciferase, luminescence, 5 min; series mostly up to 58.6 µM
# How it was run: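 Direct inhibition of firefly luciferase enzyme (10 nM final, 50 mM Tris Acetate) assessed by luminescence within 5 minutes. Percent activity scaled between DMSO and PTC124 positive control, with concentration-effect curves classified by fit quality and response.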
# Chain of Luciferin 4-monooxygenase (Photinus pyralis) (P08659 whole entry, looked up): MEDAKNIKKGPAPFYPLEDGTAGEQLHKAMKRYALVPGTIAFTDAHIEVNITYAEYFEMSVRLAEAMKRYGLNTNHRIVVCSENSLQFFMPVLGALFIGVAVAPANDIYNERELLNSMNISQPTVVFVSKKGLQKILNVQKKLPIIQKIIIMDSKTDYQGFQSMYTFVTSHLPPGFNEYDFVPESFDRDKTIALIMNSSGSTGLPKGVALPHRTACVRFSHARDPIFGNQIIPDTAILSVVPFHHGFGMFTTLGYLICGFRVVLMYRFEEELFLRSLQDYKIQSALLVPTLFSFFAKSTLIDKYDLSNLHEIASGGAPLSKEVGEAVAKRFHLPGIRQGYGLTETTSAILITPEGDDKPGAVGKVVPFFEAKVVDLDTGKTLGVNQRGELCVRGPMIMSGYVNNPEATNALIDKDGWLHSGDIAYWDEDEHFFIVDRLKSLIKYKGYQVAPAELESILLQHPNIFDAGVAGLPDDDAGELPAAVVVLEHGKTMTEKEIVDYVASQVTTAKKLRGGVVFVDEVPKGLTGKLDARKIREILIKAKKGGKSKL
row,Structure (SMILES),Potency
1,CCCOC(C(=O)OC1CCN(C)CC1)(c1ccccc1)c1ccccc1,inactive
2,COC(=O)C1=C(C)NC(C)=C(C(=O)O[C@@H]2CCCN(Cc3ccccc3)C2)[C@@H]1c1cccc([N+](=O)[O-])c1,inactive
3,CCN(CCCc1ccccc1)CCCc1ccccc1,inactive
4,CNCCC(Oc1ccccc1C)c1ccccc1 (centres undefined),inactive
5,COC(=O)[C@H]1[C@H]2C[C@H]3c4[nH]c5ccccc5c4CCN3C[C@H]2CC[C@@H]1O,inactive
6,Clc1ccc2c(c1)CCc1cccnc1C2=C1CCNCC1,inactive
7,COc1cc2c(cc1OC)C(C(C(=O)N(CCc1ccc(OC)c(OC)c1OC)CCc1ccc(OC)c(OC)c1OC)c1ccccc1)=NCC2 (centres undefined),inactive
8,CCCCCCC[N+](CC)(CC)CCCCc1ccc(Cl)cc1,inactive
9,COC(=O)CCc1ccc(OCC(O)CNC(C)C)cc1 (centres undefined),inactive
10,Cc1ccc(C(=O)C(C)CN2CCCCC2)cc1 (centres undefined),inactive
11,CN(C(=O)CN(CCO)CC(=O)N(C)C(C)(C)Cc1ccccc1)C(C)(C)Cc1ccccc1,inactive
12,CCOc1ccc(Cc2nccc3cc(OCC)c(OCC)cc23)cc1OCC,inactive
13,CC(C)NC[C@@H](O)COc1cccc2ccccc12,inactive
14,CC(C)(C)CC(C)(C)c1ccc(O)c(Cc2ccc(Cl)cc2Cl)c1,inactive
15,O=C1OCCN1/N=C/c1ccc([N+](=O)[O-])o1,inactive
16,CCCCOc1ccc(OCCCN2CCOCC2)cc1,inactive
17,COc1ccc(C2C(=O)c3ccccc3C2=O)cc1,inactive
18,CCCCCCCCCCCCCCCC[N+](C)(C)CC,inactive
19,O=S1(=O)c2cccc3cccc(c23)N1CCCN1CCN(c2ccc(F)cc2)CC1,inactive
